Structures are written as SMILES. Records with an inconclusive call do not appear. Unmarked numbers belong to inactive results. The call rests on the fitted dose curve; in most records, active means well fitted cell-killing curve with a large enough effect; inconclusive means small, poorly fitted or top-dose-only effect; inactive means flat fitted curve, though single readings scatter.
On the % scale 0 is the no-effect control and ±100 the full control effect.

A short description of the test: NCATS anti-infectives library activity on HEK293 viability as a counter-qHTS vs the C. elegans viability qHTS (AID 1745854).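 Further: HEK293 cells exposed to compounds for 24 hr before the viability read.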 The conditions noted are these: HEK293 viability counter-screen; series mostly up to 41.8 µM; activity change, negative = cytotoxicity: at the top concentration. The method, boiled down:
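Counter-screen for cytotoxicity: HEK293, 24 hr, 37C, compounds up to 41.7 uM final (a dilution series, 1:5). Readout CellTiter-Glo luminescence, 10 min RT. Digitonin control, 83.3 uM final.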
Background: In qHTS, concentration-response curves come from the screen itself.
Turning to `COc1cnc(-n2cnc(C)n2)c2[nH]cc(C(=O)C(=O)N3CCN(C(=O)c4ccccc4)CC3)c12`, the “activity change, negative = cytotoxicity” value was 4.76%.

For `Cc1cc(OCCN2CCOCC2)nn1-c1ccc2ccccc2c1`, the “activity change, negative = cytotoxicity” value was -1.49%.

On to `CCc1nn(CCO)c(CC)c1Oc1cc(C#N)cc(C#N)c1`, for which the “activity change, negative = cytotoxicity” value is -16.9%.

These data come from PubChem BioAssay (NCATS).
